Compound activity: PubChem, several laboratories
An excerpt weighted towards active compounds, which were near 1.5% of everything screened.
CRFR2-BP ag: agonists of human CRF-binding protein/CRF-R2 receptor complex | HEK293 CRF-R2/CRF-BP, calcium dye fluorescence (FLIPR); percent of saturating CRF peptide response | activation, % at 13.2 µM | actives 0.46% (n = 350,000);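 active = activation of at least 50%, plus an integration ratio under a set limit after plate pattern correction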;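 also: plate controls were neutral control wells without compound for no effect and CRF at EC100 for full effect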
NTR1 ag: NTR1 (human) agonism | P30989 | NTR1-U2OS beta-arrestin-GFP spot imaging, agonist mode | activation, % at 20 µM | actives 0.17% (n = 330,000) | AID 493036;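 active = activation at or above 40% of the spot to cytoplasm intensity ratio, with at least 20 cells analyzed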;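 also: 0% = DMSO without peptide and 100% = 100 nM NTR1 peptide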
Target sequence (P30989 whole entry, looked up): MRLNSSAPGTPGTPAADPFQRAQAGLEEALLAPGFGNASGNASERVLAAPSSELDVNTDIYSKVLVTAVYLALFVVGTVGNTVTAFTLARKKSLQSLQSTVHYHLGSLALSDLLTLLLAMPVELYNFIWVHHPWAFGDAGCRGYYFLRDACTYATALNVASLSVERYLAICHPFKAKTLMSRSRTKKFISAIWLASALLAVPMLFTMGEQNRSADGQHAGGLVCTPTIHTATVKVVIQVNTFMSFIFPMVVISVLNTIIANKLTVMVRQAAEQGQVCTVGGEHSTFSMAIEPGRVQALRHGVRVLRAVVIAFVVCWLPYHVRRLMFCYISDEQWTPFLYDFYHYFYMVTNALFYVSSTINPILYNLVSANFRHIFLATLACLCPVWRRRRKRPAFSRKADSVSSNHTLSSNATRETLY
V-ATPase pH: regulators of yeast V-ATPase proton transport. S. cerevisiae, pHLuorin cytosolic pH fluorescence. actives 0.37% (n = 350,000). response, % at 10 µM; in the data active = response mostly above about 7.3%, no sharp cut-off; inactive = mostly below about 5.4%; also: actives read high
CRFBP-R2 block: antagonists of CRF-binding protein/CRF-R2 receptor complex. actives 0.59% (n = 350,000). HEK293 CRF-R2/CRF-BP, CRF-induced calcium fluorescence. inhibition, % at 11.8 µM;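 active = inhibition of the ligand-induced calcium signal above about 50% at the single tested concentration, limit read from the data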
* marks the source's active call; other numbers are inactive results; . = not tested or not shown; ! = not active in a repeat.

SMILES	CRFR2-BP ag	NTR1 ag	V-ATPase pH	CRFBP-R2 block
CCn1c(CCNC(=O)c2ccc(OC)cc2)nnc1SCc1ccc(Cl)c(Cl)c1	135.8*	.	2.0	-149.7
CCOc1ccccc1NC(=O)C1CCC(=O)N1S(=O)(=O)c1ccc(C)cc1 (stereo unspecified)	-1.0	-0.3	-2.1	82.2*
CCC(=O)Nc1cccc(NC(=S)NC(=O)Cc2ccccc2)c1	-0.7	-0.7	-4.5	-9.4
Cc1cccn2c(=O)c3cc(C(=O)NCc4ccco4)c(=N)n(C4CCCCC4)c3nc12	3.3	12.7	0.2	54.4*
COc1ccc(Oc2nccc(-c3ccccc3)c2C#N)cc1	-0.5	1.4	.	71.1*
Cc1ccc(C)c2nc3sc(C(=O)N4CCCc5ccccc54)c(N)c3cc12	60.4*	-1.2	-0.9	-153.9
O=C1c2cccc3cc([N+](=O)[O-])cc(c23)C(=O)N1CCN1CCCC1	7.5	2.2	1.3	9.1
Cc1c(Cl)cccc1-n1cnc(=O)c2ccccc21	2.4	5.4	13.0*	-10.9
CC(Sc1ccccc1)C(=O)NN=C1CCN(C)CC1 (stereo unspecified)	0.3	0.5	0.7	10.1
CSc1cccc(NC(=O)Nc2ccccc2C(N)=O)c1	0.4	-0.5	0.9	-16.5
COc1cc(/C=C2\SC(=S)N(NS(=O)(=O)c3ccc(C)cc3)C2=O)ccc1O	59.0*	3.2	-4.2	-34.0
O=C1Nc2cc(Br)ccc2C1(O)c1ccccc1O (stereo unspecified)	6.4	0.0	3.2	8.5
O=S(=O)(NCC1(N2CCOCC2)CCCCC1)c1ccccc1Cl	0.1	0.8	-1.6	2.3
Cc1ccccc1N1C(=O)c2sc3nc4c(c(=O)n3c2C1=O)CCC4	0.7	-2.3	0.7	-24.9
Cc1cc(NC(=O)Cc2ccccc2)ccc1NC(=O)c1cccs1	-2.6	0.0	-0.1	57.1*
COc1ccc2ccccc2c1CNCCCN1CCOCC1	-2.0	1.3	0.3	66.7*
COc1cc2c(cc1OC)/C(=C/C(=O)c1ccc(OC)c([N+](=O)[O-])c1)NCC2	-0.1	5.2	-1.9	56.9*
Cn1c(=O)c2cc3c(nc2n(C)c1=O)CC(c1ccccc1)CC3=O (stereo unspecified)	-4.6	2.1	-0.7	67.3*
COC(=O)c1c(NC(=O)c2ccco2)sc2c1CCN(C(C)C)C2	51.8*	0.0	-0.5	-5.3
CN(CC(=O)Nc1ccc(F)cc1)C(=O)CSc1nc2ncc(Cl)cc2[nH]1	2.0	-0.5	74.1*	-2.8
O=C(O)c1nn(CCOc2cccc(Br)c2)c(=O)c2ccccc12	0.9	2.5	-3.3	-7.0
COc1ccc(NC(=O)NCCCN2CCc3ccccc3C2)cc1	-1.9	-0.7	-0.5	52.3*
Cc1ccc(C)c(CSc2nnc(-c3cccs3)n2Cc2ccco2)c1	-0.2	3.6	4.3	50.0*
Cc1ccc(N=C2C(=O)Nc3c(C)cccc32)cc1	-0.4	1.3	-0.9	14.5
COCCn1c(=N)c(C(=O)NCc2ccco2)cc2c(=O)n3cc(C)ccc3nc21	10.7	1.4	0.3	83.6*
SMILES	CRFR2-BP ag	NTR1 ag	V-ATPase pH	CRFBP-R2 block
COc1ccc(-n2cccc2/C=C2\C(=N)N3N=C(C(C)C)SC3=NC2=O)cc1	-0.8	2.4	-0.4	0.8
Cc1ccc(OCC(=O)NNC(=S)NC(=O)C(C)(C)C)c(Br)c1	84.5*	7.6	-4.7	-18.5
Cc1cccc(C(=O)NC(=S)NNC(=O)c2ccccc2Cl)c1	152.2*	6.1	-2.4	-1.9
CCOC(=O)c1c(-c2ccccc2)oc2ccc(OC(C)C(=O)O)cc12 (stereo unspecified)	-0.9	2.8	1.7	51.5*
Cc1cc2c(cc1C)NC(c1c(C)n(C)n(-c3ccccc3)c1=O)C1=C(CC(C)(C)CC1=O)N2 (stereo unspecified)	62.7*	2.9	-11.7	-2.9
Brc1ccc2ncc(Br)cc2c1	-0.2	0.0	-2.9	7.6
COc1ccc(N=C2C(=O)Nc3c(C)cccc32)cc1	-1.0	1.4	0.3	93.6*
O=Nc1nc2ncccn2c1-c1ccccc1	6.8	.	15.9	58.2*
CC(C)N1CCc2c(sc(NC(=O)c3ccco3)c2C(N)=O)C1	27.2	0.4	0.4	4.8
CC(C(=O)Nc1sccc1C(N)=O)N1C(=O)C2CC=CCC2C1=O (stereo unspecified)	-3.4	1.0	2.3	63.2*
COc1cc(F)cc(-c2ccc3c(c2)c(-c2cccs2)c(-c2cc(OC)cc(OC)c2)n3C)c1	14.5	3.2	3.5	-17.9
NC(=O)Cn1cnc2nc3n(c2c1=O)CCC3	0.1	-0.8	-3.2	7.5
O=C(CC(c1ccccc1)c1ccccc1O)NCc1ccccc1Cl (stereo unspecified)	-11.2	1.9	1.4	67.3*
O=C(NCCc1cccs1)c1ccc(Cl)cc1	-2.1	0.9	-2.8	-4.6
Cc1nc(N)sc1-c1csc(Nc2ccccc2)n1	-2.1	1.2	-5.3	78.8*
CC(=O)c1cccc(OCC(=O)Nc2cccc(C(=O)Nc3c(C)n(C)n(-c4ccccc4)c3=O)c2)c1	1.2	1.6	-2.5	-1.9
COc1ccc(CCNC(=O)COc2ccc(N(C)S(=O)(=O)c3ccc(C)cc3)cc2)cc1OC	-1.9	0.1	5.2	102.6*
CCN1CCN(Cc2ccc(NC(=O)c3cc(NC(=O)C(=O)c4c[nH]c5ccccc45)cc(OC)c3)cc2C(F)(F)F)CC1	2.3	-5.4	2.3	-12.4
CN(C(=O)OC(C)(C)C)c1ccc(-c2nc3ccccc3s2)cc1	3.1	7.2	10.9	-0.6
O=C(c1ccccc1)c1cc(Cl)ccc1N1C(=O)C=CC1=O	19.2	.	12.5*	34.5
COc1ccc(C2CC(C)=C(C#N)S(=O)(=O)C2C#N)cc1 (stereo unspecified)	1.6	0.0	-1.3	-3.4
c1cnc(Sc2ccc3nnnn3n2)nc1	0.5	-0.4	-4.4	1.1
CCOCc1c(C(=O)OCC(=O)NCc2ccc(F)cc2)oc2ccccc12	-0.5	-1.5	-1.2	6.2
O=C(Nc1ccc(Cl)cn1)c1cccc(S(=O)(=O)N2CCCCCC2)c1	3.5	.	0.5	-16.8
O=C(NCc1ccccn1)C(=O)Nc1cccc2ccccc12	5.6	0.9	0.8	-10.7
SMILES	CRFR2-BP ag	NTR1 ag	V-ATPase pH	CRFBP-R2 block
COc1ccc(OC)c(CC(NC(C)=O)C(=O)NC2CCN(c3nc(OC)nc(OC)n3)CC2)c1 (stereo unspecified)	-4.2	-0.3	0.7	-2.1
NC(=O)CSc1nnc(-c2ccc(S(=O)(=O)N3CCCCC3)cc2)n1-c1ccccc1	36.9	1.0	1.1	-62.6
COc1ccccc1N1CCN(C2CCCN(C(=O)c3cc(C4CC4)on3)C2)CC1 (stereo unspecified)	-2.5	-1.3	3.9	51.5*
O=C1CCCN1CCC(=O)N1CCCC(N2CCN(c3ccccc3F)CC2)C1 (stereo unspecified)	2.4	0.9	4.0	-14.2
CC(C)Oc1ccc(CNC(=O)CC(c2ccccc2)c2cc(Cl)ccc2O)cc1 (stereo unspecified)	-0.1	51.2*	2.5	11.1
Nc1cc2c3c(cccc3c1)C(=O)N(CCN1CCCC1)C2=O	66.3*	.	5.2	-55.7
CC(OC(=O)CN1C(=O)c2ccccc2C1=O)C(=O)NC1CCCCC1C (stereo unspecified)	-1.5	1.7	-3.1	-5.9
CCCCCCc1cc2cc(S(=O)(=O)c3ccc(Cl)cc3)c(=O)oc2cc1O	43.8	-0.9	-3.8	-7.1
Cc1cc2c(=Cc3ccc(N(C)C)cc3)c3ccccc3n2[n+]1C	-1.1	.	-2.5	108.5*
